Reference: the supplement of paper PMC6555819

Columns and labels:
Assay in all cases: PBM binding z-score (relative to random genomic background probes); higher = stronger binding; sequences stand for … in GC…GCGATTGACAGCGTAGAATGAAGG
[1] = system: RARb homodimer (NR concentration 270 nM)
Method in brief: (§1)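 Ligand-free nuclear receptor dimers were bound for 1 h to custom Agilent 4×180K protein-binding microarrays. Detection used antibodies against each partner (one per run). Binding z-scores rest on regression-normalized fluorescence, with random background probes as the reference.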

[2] = system: RARg:RXRa (NR concentration 270 nM, RXRa partner concentration 90 nM)
Method in brief: as §1

[3] = system: RARg homodimer (NR concentration 270 nM)
Method in brief: as §1

[4] = system: RXRa DBDmut IVT, anti-RXR (DBD mutation: RXRa K156A/R161A, NR concentration 90 nM)
Method in brief: as §1

[5] = system: RXRa homodimer (NR concentration 180 nM)
Method in brief: as §1

[6] = system: THRa:RXRa (NR concentration 90 nM, RXRa partner concentration 90 nM)
Method in brief: as §1

[7] = system: THRa homodimer (NR concentration 90 nM)
Method in brief: as §1

[8] = system: VDR homodimer (NR concentration 270 nM)
Method in brief: as §1

Row | Sequence | PBM binding z-score [1] | PBM binding z-score [2] | PBM binding z-score [3] | PBM binding z-score [4] | PBM binding z-score [5] | PBM binding z-score [6] | PBM binding z-score [7] | PBM binding z-score [8]
1 | TGTCAAAGTTCAAAGGTAACGTATGTATCCACAC | 3.78 | 6.21 | 5.94 | 4.28 | 6.97 | 3.08 | -0.0625 | 3.87
2 | CTCGAAAGGTCGTGCTCGGGTGAGTATACCAAAC | 2.72 | 5.23 | 3.77 | 1.4 | 4.73 | 3.75 | 0.478 | 0.996
3 | CCGTGTAGGTTATGGGGCATTCAGGCAACGGTGA | 1.3 | 0.81 | 0.846 | -0.509 | 0.777 | 0.703 | 0.635 | 0.353
4 | TGAATGAGGTTATAAGATCAGGGTACGTTGCAAA | 0.678 | 1.49 | 1 | 0.96 | 2.09 | 2.04 | 0.622 | 1.73
5 | TCATATAGGTAAAGGTGAAATTCGAACGATATGA | 1.3 | 1.56 | 1.28 | 0.746 | 2.19 | 1.37 | -0.553 | -0.144
6 | GATACAGGGTCTAGGCCAGAGTACGCGTATTGAT | -0.143 | 0.0579 | 0.175 | -0.382 | -0.304 | -0.508 | -0.824 | 0.154
7 | GCTTGTAAATCAAGGTTAAGAAAGACTAAGCTAA | 0.189 | 0.539 | 0.0583 | 0.137 | 0.942 | 1.5 | -0.456 | -0.374
